# Results as given in PubChem BioAssay (NCATS).
# “And” between values parts separate entries of the source, which are not always exact repeats. Equal values may be shown once. Records with an inconclusive call do not appear. Entries that show only a call come without a potency. Unmarked numbers belong to inactive results. The source made the active and inactive calls. Calls come from the whole dose curve; as a rule, active = well fitted curve in the direction sought with a large enough effect; inconclusive = small, poorly fitted or top-dose-only effect, or another doubt; inactive = no such curve, though single readings can be large; an effect the other way counts as inactive or inconclusive.
# Key:
# [1] = test system: Zika virus NS2B-NS3 protease; assay: Primary screen GU AMC qHTS for Zika virus inhibitors (AID 1347154); note: nearly all actives have a fitted effect of over 70% in size; note: potency is the fitted concentration of half-maximal effect
# Procedure, shortened: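 Unlinked Zika NS2B hydrophilic domain/NS3 protease domain noncovalent complex (25 nM final) in 10 mM Tris-HCl pH 8.0, 0.01% Tween 20, with AMC peptide substrate. Fluorescence (ex 340, em 450 nm) change over 15 min, room temperature; percent inhibition fitted to 4-parameter Hill equation.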
# [2] = biological target: Lysine-specific demethylase 5B (Homo sapiens) (UniProt Q9UGL1); assay: Optimization screen for KDM5B Histone Demethylases FDH coupled qHTS against the LOPAC library (AID 1347166); conditions: KDM5B demethylation, FDH-coupled NADH fluorescence (FDH is formaldehyde dehydrogenase); at 57.5 µM (top of the series)
# Lysine-specific demethylase 5B (Homo sapiens), sequence (Q9UGL1 whole entry, looked up): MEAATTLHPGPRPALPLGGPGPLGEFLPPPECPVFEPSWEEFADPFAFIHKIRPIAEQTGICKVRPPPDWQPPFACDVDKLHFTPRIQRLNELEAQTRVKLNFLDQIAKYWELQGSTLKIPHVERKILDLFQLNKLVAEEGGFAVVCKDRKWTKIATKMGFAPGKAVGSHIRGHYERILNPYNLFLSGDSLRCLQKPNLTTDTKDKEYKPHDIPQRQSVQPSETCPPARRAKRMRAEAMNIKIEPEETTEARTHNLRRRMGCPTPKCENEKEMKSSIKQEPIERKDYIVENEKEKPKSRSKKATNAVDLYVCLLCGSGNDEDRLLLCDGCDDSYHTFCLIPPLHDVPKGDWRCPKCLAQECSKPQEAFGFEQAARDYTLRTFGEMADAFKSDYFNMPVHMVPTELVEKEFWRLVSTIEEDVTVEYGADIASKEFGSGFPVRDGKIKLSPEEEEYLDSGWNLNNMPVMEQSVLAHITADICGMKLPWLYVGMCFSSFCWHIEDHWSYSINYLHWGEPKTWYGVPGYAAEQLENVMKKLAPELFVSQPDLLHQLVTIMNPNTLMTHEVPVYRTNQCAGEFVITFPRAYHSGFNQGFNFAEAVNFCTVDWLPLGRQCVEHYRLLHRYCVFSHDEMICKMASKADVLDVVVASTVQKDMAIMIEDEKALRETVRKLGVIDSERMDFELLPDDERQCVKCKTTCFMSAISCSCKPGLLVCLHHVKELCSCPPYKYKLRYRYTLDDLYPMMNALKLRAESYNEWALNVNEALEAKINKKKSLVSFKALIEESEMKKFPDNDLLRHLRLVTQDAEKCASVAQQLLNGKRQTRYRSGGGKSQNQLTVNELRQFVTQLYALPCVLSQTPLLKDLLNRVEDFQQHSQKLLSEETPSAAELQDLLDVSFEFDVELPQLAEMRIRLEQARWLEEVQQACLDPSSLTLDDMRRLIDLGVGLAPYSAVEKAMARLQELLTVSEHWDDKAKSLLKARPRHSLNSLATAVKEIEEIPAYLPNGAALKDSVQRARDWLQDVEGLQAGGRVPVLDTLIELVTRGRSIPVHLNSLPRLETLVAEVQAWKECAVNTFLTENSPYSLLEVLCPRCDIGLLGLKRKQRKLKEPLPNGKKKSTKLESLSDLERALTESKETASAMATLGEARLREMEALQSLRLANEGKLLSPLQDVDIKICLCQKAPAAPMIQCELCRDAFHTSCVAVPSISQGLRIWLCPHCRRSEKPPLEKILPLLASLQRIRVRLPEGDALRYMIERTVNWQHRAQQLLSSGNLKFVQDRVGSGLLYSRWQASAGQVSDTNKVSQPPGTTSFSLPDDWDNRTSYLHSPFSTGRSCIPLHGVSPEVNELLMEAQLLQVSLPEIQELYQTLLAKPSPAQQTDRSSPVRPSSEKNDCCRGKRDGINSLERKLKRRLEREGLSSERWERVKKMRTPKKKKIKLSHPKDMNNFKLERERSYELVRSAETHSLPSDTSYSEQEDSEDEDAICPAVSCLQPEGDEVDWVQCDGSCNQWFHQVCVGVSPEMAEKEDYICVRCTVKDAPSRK
# Procedure, shortened: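 KDM5BDeltaAP (200nM final) in 50mM HEPES pH 7.5, 0.01% Tween-20 was preincubated with compound for 10 min at room temperature. A substrate mix of 12.5uM H3K4Me3, 25uM a-ketoglutarate, ascorbate, Fe2+, NAD+ and formaldehyde dehydrogenase was then added. NADH fluorescence (340/450 nm) was read initially and after 30 min.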
# [3] = Confirmatory screen NINDS Rhodamine qHTS for Zika virus inhibitors (AID 1347161); note: nearly all actives have a fitted effect of over 60% in size; note: potency is the fitted concentration of half-maximal effect;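 for activity change, negative = inhibition: purified Zika NS2B-NS3 protease with linked NS2B cofactor domain and Rhodamine110 peptide substrate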
# Procedure, shortened: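 Purified linked NS2B-NS3 protease (NS2B hydrophilic domain joined to NS3 protease by flexible linker), 25 nM in 10 mM Tris-HCl pH 8.0, 0.01% Tween 20. Compounds titrated, 15 min preincubation at room temperature; 1.5 microM Rhodamine110 substrate, FITC fluorescence change over 15 min.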
# [4] = Vero cells viability qHTS for Zika virus inhibitors (AID 1347167)
# Procedure, shortened: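 To flag cytotoxic protease inhibitors, viability is measured by ATP-dependent luminescence (CellTiter Glo) after cells attached overnight receive compound for 24 to 48 hours in DMEM with 4% FBS.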
# [5] = Tertiary RLuc qRT-PCR qHTS assay for Zika virus inhibitors (AID 1347169); note: nearly all actives have a fitted effect of over 55% in size; note: potency is the fitted concentration of half-maximal effect; for activity change, negative = inhibition: top concentration of the series differs between compounds
# Procedure, shortened: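 Inhibition of ZIKV-RLuc replication in Vero cells, read as Renilla luminescence 1-1.5 hrs after live-cell substrate addition, following 48-72 hrs infection at MOI 1-2 in presence of compound.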
# [6] = test system: Zika virus NS2B-NS3 protease (linked construct); assay: Primary screen NINDS Rhodamine qHTS for Zika virus inhibitors (AID 1347160); note: nearly all actives have a fitted effect of over 55% in size
# Procedure, shortened: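 Each compound, titrated, sat 15 min with 25 nM linked protease before 1.5 microM Rhodamine110 substrate went in. Fluorescence gain over the next 15 min, in pH 8.0 Tris with Tween 20, gave Hill-fitted curves.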
# [7] = OV-KATE Cancer Cell Toxicity qHTS against the NCATS CANVASS Library (AID 1347345)
# Procedure, shortened: (§1)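 Cells were seeded at 1000 per well, allowed 4 h at 37 degrees C/5% CO2, then pin-treated with an 11-point compound series. After 72 h, viability was read as CellTiter-Glo luminescence following 15min at room temperature.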
# [8] = HPAF-II Cancer Cell Toxicity qHTS against the NCATS CANVASS Library (AID 1347346); note: nearly all actives have a fitted effect of over 55% in size
# Procedure, shortened: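 Using 1000 HPAF-II cells per well, we titrated compounds over 11 concentrations for 72 h at 37 degrees C/5% CO2, with bortezomib as control. Cell survival was quantified by CellTiter-Glo luminescence.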
# [9] = UWB1.289 Cancer Cell Toxicity qHTS against the NCATS CANVASS Library (AID 1347347); conditions: outcome: dose series up to 38.3 µM; note: nearly all actives have a fitted effect of over 60% in size
# Procedure, shortened: as §1
# [10] = OV-SAHO Cancer Cell Toxicity qHTS against the NCATS CANVASS Library (AID 1347348); note: nearly all actives have a fitted effect of over 55% in size
# Procedure, shortened: as §1
# [11] = Panc-1005 Cancer Cell Toxicity qHTS against the NCATS CANVASS Library (AID 1347349); note: nearly all actives have a fitted effect of over 60% in size
# Procedure, shortened: as §1
# [12] = SW1088 Cancer Cell Toxicity qHTS against the NCATS CANVASS Library (AID 1347350); conditions: outcome: dose series up to 76 µM; note: nearly all actives have a fitted effect of over 75% in size
# Procedure, shortened: as §1
# [13] = U-118MG Cancer Cell Toxicity qHTS against the NCATS CANVASS Library (AID 1347351)
# Procedure, shortened: as §1
# [14] = COV-362 Cancer Cell Toxicity qHTS against the NCATS CANVASS Library (AID 1347352)
# Procedure, shortened: (§2)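 Using an ATP-based luminescent reagent after three days of treatment, toxicity is scored across an eleven-concentration range in wells holding 1000 cells each.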
# [15] = A2780 Cisplatin Sensitive Ovarian Cancer Cell Toxicity qHTS against the NCATS CANVASS Library (AID 1347353); conditions: A2780 ovarian cancer viability, ATPLite luminescence, 72 h; at 91.4 µM (top of the series) unless noted; note: nearly all actives have a fitted effect of over 60% in size
# Procedure, shortened: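 Quantitative HTS format: eleven compound concentrations applied to pre-seeded cells, 72 h incubation at 37 °C, then ATP detection by luminescence.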
# [16] = UWB1.289-WTBRCA1 Cancer Cell Toxicity qHTS against the NCATS CANVASS Library (AID 1347354); conditions: UWB1.289-WTBRCA1 viability, CellTiter-Glo luminescence, 72 h; at 76 µM (top of the series) unless noted
# Procedure, shortened: as §2
# [17] = ZIKV-mCherry secondary qHTS for Zika virus inhibitors (AID 1347158); note: top concentration of the series differs between compounds
# Procedure, shortened: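 This orthogonal imaging screen measured ZIKV-mCherry infection of Vero cells exposed to compound, MOI 1, 48-72 h. Percent infection came from segmented nuclei scored mCherry-positive above 3 SD of negative controls.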
# [18] = test system: Zika virus NS2B-NS3 protease (linked); assay: 384 well plate NINDS AMC confirmatory qHTS for Zika virus inhibitors (AID 1347163); note: potency is the fitted concentration of half-maximal effect; nearly all actives have a fitted effect of over 50% in size
# Procedure, shortened: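 Enzyme (5, 30 or 60 nM final) first met test compounds for ~15 min. The AMC-tagged peptide Ac-VKTGKR-AMC followed at 30 microM. Fluorescence was then recorded at 25 min and scaled against no-enzyme and no-inhibitor wells.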
# [19] = test system: Zika virus NS2B-NS3 protease (linked construct); assay: 384 well plate NINDS Rhodamine confirmatory qHTS for Zika virus inhibitors (AID 1347164); note: potency is the fitted concentration of half-maximal effect; nearly all actives have a fitted effect of over 65% in size
# Procedure, shortened: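 Cleavage of Ac-LKRR-Rhodamine 110 (10 microM final) by linked protease (final 5, 30 or 60 nM) was followed as fluorescence at 485/538 nm after 25 min, room temperature, dark. Compounds preincubated ~15 min.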
smiles,measurement,setting,value
C=C1C(=O)O[C@@H]2[C@H]3O[C@]3(C)CCC=C(C)CC[C@@H]12,Potency,[1],inactive
same,"activity, negative = inhibition",[2],-8.83%
NCCCCN=C(N)N,Potency,[1],inactive
same,"activity, negative = inhibition",[2],-1.42%
N[C@H](C(=O)O)[C@H](O)C(=O)O,Potency,[1],inactive
same,"activity, negative = inhibition",[2],-0.47%
CCCCCCCCCCC(C)(C)C(=O)Nc1c(OC)cc(OC)cc1OC,Potency,[1],inactive
same,"activity, negative = inhibition",[2],-22.8%
CC(C)NC[C@H](O)COc1cccc2ccccc12,Potency,[1],inactive
same,"activity, negative = inhibition",[2],-12%
OC1(c2ccc(Cl)cc2)CCN(Cc2c[nH]c3ccccc23)CC1,Potency,[1],inactive
same,"activity, negative = inhibition",[2],-0.728%
Nc1ncnc2c1ncn2C1CCCO1 (stereo not given),Potency,[1],inactive
same,"activity, negative = inhibition",[2],-7.06%
Cn1c(=O)[nH]c2ncn(C)c2c1=O,Potency,[1],inactive
same,"activity, negative = inhibition",[2],-3.98%
CC[N+](CC)(CC)CC(=O)Nc1c(C)cccc1C,Potency,[1],inactive
same,"activity, negative = inhibition",[2],-1.53%
O=C(OCCN1CCOCC1)C1(c2ccccc2)CCCCC1,Potency,[1],inactive
same,"activity, negative = inhibition",[2],-17.1%
N[C@H](C(=O)O)[C@H]1C[C@@H]1C(=O)O,Potency,[1],inactive
same,"activity, negative = inhibition",[2],-7.37%
Cc1nc2c(OCc3ccccc3)cccn2c1CC#N,Potency,[1],inactive
same,"activity, negative = inhibition",[2],0.134%
CC(C)(C)c1cc(/C=C(\C#N)C(N)=S)cc(C(C)(C)C)c1O,Potency,[1],inactive
same,"activity, negative = inhibition",[2],-26.1%
CC(N)(C(=O)O)c1ccc(C(=O)O)cc1 (stereo not given),Potency,[1],inactive
same,"activity, negative = inhibition",[2],-6.58%
C[C@@]1(C2CCCC2)Cc2cc(OCC(=O)O)c(Cl)c(Cl)c2C1=O,Potency,[1],inactive
same,"activity, negative = inhibition",[2],-5.03%
CSC(=N)N,Potency,[1],inactive
same,"activity, negative = inhibition",[2],-3.96%
COc1cc2c(CCNC(C)=O)c[nH]c2cc1O,Potency,[3],inactive
same,Potency,[4],inactive
same,Potency,[5],inactive
CC(C)NCC(O)COc1ccc(CC(N)=O)cc1 (stereo not given),Potency,[1],inactive
same,"activity, negative = inhibition",[2],-1.35%
CCCn1c(=O)c(C)cn2nc(N)nc12,Potency,[1],26.7 µM (active)
same,"activity, negative = inhibition",[2],-3980% (active)
O=C(O)c1cccnc1C(=O)O,Potency,[1],inactive
same,"activity, negative = inhibition",[2],6.25%
O=C(O)C1=CCCNC1,Potency,[1],inactive
same,"activity, negative = inhibition",[2],-1.96%
CCN(CC)CCOC(=O)c1cc(Cl)c(N)cc1OC,Potency,[1],inactive
same,"activity, negative = inhibition",[2],-9.27%
O=[N+]([O-])c1cccc2cn[nH]c12,Potency,[1],inactive
same,"activity, negative = inhibition",[2],-3.93%
Cc1cccc(C(=O)NCN2CCN(c3ccccc3C#N)CC2)c1,Potency,[1],inactive
same,Potency,[4],inactive
same,Potency,[5],inactive
O=C(O)Cc1c[nH]c2ccc(O)cc12,outcome,[6],inactive
same,outcome,[7],inactive
same,outcome,[8],inactive
same,outcome,[9],inactive
same,outcome,[10],inactive
same,outcome,[11],inactive
same,outcome,[12],inactive
same,outcome,[13],inactive
same,outcome,[14],inactive
same,outcome,[15],inactive
same,outcome,[16],inactive
COc1cc(CC(=O)O)ccc1O,Potency,[1],inactive
same,"activity, negative = inhibition",[2],-5.93%
Cc1nc(N=Nc2cc(S(=O)(=O)O)c3cc([N+](=O)[O-])cc(S(=O)(=O)O)c3c2)c(COP(=O)(O)O)c(C=O)c1O,Potency,[17],inactive
same,Potency,[18],31.6 µM (active)
same,"activity, negative = inhibition",[2],-12.7%
same,Potency,[5],inactive
O=c1[nH]c(=S)[nH]c(-c2ccccc2)c1Cc1c(O)ccc2ccccc12,Potency,[17],inactive
same,Potency,[3],3.49 µM (active)
same,Potency,[19],70.8 µM (active)
same,"activity, negative = inhibition",[2],-27.4%
same,Potency,[4],inactive
same,Potency,[5],inactive
CC(C)Cn1c(=O)n(C)c(=O)c2[nH]cnc21,Potency,[1],inactive
same,"activity, negative = inhibition",[2],-4.21%
COC(=O)C1=C(C)NC(C)=C([N+](=O)[O-])C1c1ccccc1C(F)(F)F (stereo not given),Potency,[1],inactive
same,"activity, negative = inhibition",[2],-5.36%
N[C@H](C(=O)O)c1cc(O)cc(O)c1,Potency,[1],inactive
same,"activity, negative = inhibition",[2],-24%
CCCCCC(O)CCCC(=O)O (stereo not given),Potency,[1],inactive
same,"activity, negative = inhibition",[2],-6.03%
C=CCN1CCc2c(cc(O)c(O)c2Br)[C@@H](c2ccccc2)C1,Potency,[19],8.91 µM (active)
same,Potency,[4],inactive
same,Potency,[5],11.7 µM (active)
C=CCn1c(=O)c2c(nc(-c3ccc(S(=O)(=O)O)cc3)n2C)n(C)c1=O,Potency,[1],5.32 µM (active)
same,"activity, negative = inhibition",[2],-806% (active)
CCCCOc1cc(CC2CNC(=O)N2)ccc1OC (stereo not given),Potency,[1],inactive
same,"activity, negative = inhibition",[2],-3.5%
CCCCCCC(=O)OC1CC(C)(C)NC(C)(C)C1,Potency,[1],inactive
same,"activity, negative = inhibition",[2],-0.896%
CCCCCCCCCCC/C=C\C(C)(C)/C=C\CCCC(=O)O,"activity change, negative = inhibition",[1],13.4% [at 6.83 µM]
same,"activity, negative = inhibition",[2],-18.4%
c1ccc(C(NCc2cccnc2)(c2ccccc2)c2ccccc2)cc1,Potency,[1],inactive
same,"activity, negative = inhibition",[2],-13.8%
CNC(=O)c1cc2c(cn1)[nH]c1ccccc12,Potency,[1],21.2 µM (active) and 18.9 µM (active)
same,Potency,[4],inactive
Cn1cc(C(F)(F)F)nc1-c1ccc(OCC(O)CNCCOc2ccc(O)c(C(N)=O)c2)cc1 (stereo not given),Potency,[3],inactive
same,"activity, negative = inhibition",[2],-27.4%
same,Potency,[4],inactive
same,Potency,[5],inactive
Nc1ccc(-c2ccc3ccccc3n2)cc1,Potency,[3],inactive
same,Potency,[4],inactive
same,Potency,[5],inactive
CC1CCN(CC[C@H]2CCCN2S(=O)(=O)c2cccc(O)c2)CC1,Potency,[1],inactive
same,"activity, negative = inhibition",[2],1.65%
